From paper PMC5540273 (PLoS ONE, 2017)
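Also: kd values determined as follow-up on hits from a single-replicate KINOMEscan panel screen.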

The compounds below were run on BLK.
For COc1cc2nccc(Nc3ccc(NC(=O)c4ccc(C)cc4)c(O)c3)c2cc1OC.Cl [GW440132], the Kd was 230 nM. Compound Cl.NC(=O)c1cccc(Nc2nccc(Nc3ccc(Oc4cccc(Cl)c4)c(Cl)c3)n2)c1 [GW659008] has a Kd of 2600 nM. Cc1ccc(C(=O)Nc2ccc(Nc3ccnc4cc(-c5ccccn5)ccc34)cc2O)cc1.Cl [GW440146] was tested, and the Kd was 63 nM.

Each compound was assayed on BRAF.
CC(=O)Nc1nc2cnc(Nc3cc(NC(=O)c4cccc(CCC#N)c4)ccc3C)nc2s1 was tested, and the Kd was over 10000 nM. Cc1cccc(-c2nc(-c3ccc(S(C)(=O)=O)cc3)sc2-c2ccnc(NCCc3ccccc3)c2)c1 gave a Kd of 81 nM. In the case of COC(=O)c1c(-c2ccccc2)c2cc(OC)ccc2c(=O)n1Cc1ccccc1, the Kd is reported as 61 nM. CN(C)CCN(C)C(=O)c1cc(-c2ccncc2)c(-c2ccc(Cl)c(O)c2)o1.Cl.Cl [SB-710397] was tested, and the Kd was 45 nM. With COC(=O)c1c(-c2ccccc2)c2cc(C(=O)O)ccc2c(=O)n1Cc1ccccc1 the Kd was 50 nM. With Cl.O=C(Nc1cccc(-c2nn3ncccc3c2-c2ccnc(Nc3cccnc3)n2)c1)c1c(F)cccc1F [GSK312879] the Kd was 62 nM.

Each compound was assayed on BRSK1.
O=C(Nc1n[nH]c2nc(-c3nccs3)c(Br)cc12)C1CCCC1 [SB-742609] showed a Kd of 430 nM. With O=C(Nc1n[nH]c2nc(-c3nccs3)c(Br)cc12)C1CC1 [SB-742251] the Kd was 230 nM. With Cc1ccc(NC(=O)Nc2cc(C(C)(C)C)nn2-c2ccccc2)cc1 [GSK1014915] the Kd was over 10000 nM. In the case of Cc1ccc(NC(=O)Nc2cccc(Cl)c2)cc1-c1ccc(C(=O)Nc2ccncc2)cc1 [GSK1398468], the Kd is reported as over 10000 nM. CS(=O)(=O)c1ccc(-c2c(-c3ncn[nH]3)sc(N3CCOCC3)c2C#N)cc1 showed a Kd of over 10000 nM. In the case of CCn1c(-c2ccccn2)nc2cnccc21 [SB-736398], the Kd is reported as over 10000 nM.

What follows are compounds tested on BRSK2.
For O=C(Nc1n[nH]c2nc(-c3nccs3)c(Br)cc12)C1CCCC1 [SB-742609], the Kd was 330 nM. O=C(Nc1n[nH]c2nc(-c3nccs3)c(Br)cc12)C1CC1 [SB-742251] was tested, and the Kd was 140 nM. COc1ccccc1CNC(=O)c1cc(C(=O)c2ccccc2C)c[nH]1 [GSK364507] showed a Kd of over 10000 nM.
